# Data published in PubChem BioAssay (NCATS).
# “And” between values parts separate entries of the source, which are not always exact repeats. Equal values may be shown once. Inconclusive results are not listed. Values without a mark were called inactive. The source made the active and inactive calls. Calls come from the whole dose curve; as a rule, active = well fitted inhibition curve with a large enough effect; inconclusive = small, poorly fitted or top-dose-only effect; inactive = flat fitted curve, though single readings scatter.
# What was measured:
# Experiment in all cases: Cytotoxic Profiling of Annotated Libraries Using Quantitative High-Throughput Screening (AID 1296008); note: nearly all actives have a fitted effect of over 60% in size
# Details in all cases: Five cell lines viability, CellTiter-Glo ATP luminescence, 48-72 h; max response: stronger effect = lower value
# CRL-7250 = normal cell line; test system: CRL-7250
# Procedure, shortened: (§1)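 Cytotoxicity was measured as CellTiter-Glo ATP luminescence, read after 10 min at room temperature. Compound treatment of the cells lasted 48 or 72 hr at 37 degrees Celsius in a qHTS format.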
# HEK293 = test system: HEK293
# Procedure, shortened: as §1
# HaCat = test system: HaCat
# Procedure, shortened: as §1
# % is set by controls: 0 for no effect and ±100 for the full control effect; potency is the fitted concentration of half-maximal effect.
structure (smiles),measurement,setting,value
CCN(CC)CCCCNc1ncc2c(n1)N(C)C(=O)N(c1c(Cl)c(OC)cc(OC)c1Cl)C2,Potency,CRL-7250,14.8 µM (active)
same,Potency,HEK293,2090 nM (active)
CC(=O)O[C@@]12CO[C@H]1C[C@H](O)[C@@]1(C)C(=O)[C@H](O)C3=C(C)[C@@H](OC(=O)C(O)[C@@H](NC(=O)OC(C)(C)C)c4ccccc4)C[C@@](O)([C@@H](OC(=O)c4ccccc4)[C@@H]21)C3(C)C (some centres undefined),max response,CRL-7250,-64.7%
same,max response,HEK293,-90.2%
CCc1c(O)cc(O)c(C(=O)c2ccc(OCCN3CCOCC3)c(OC)c2)c1CC(=O)N(CCOC)CCOC,Potency,CRL-7250,1.32 µM (active)
same,Potency,HEK293,833 nM (active)
CN(C)CCN1C(=O)c2cccc3cc(N)cc(c23)C1=O,Potency,CRL-7250,10.5 µM (active)
O=C1NC(=O)C(=Cc2ccc3nccc(-c4ccncc4)c3c2)S1,Potency,CRL-7250,0.0526 µM (active)
same,Potency,HEK293,74.3 nM (active)
Cn1cc(-c2cnn3c(N)c(Br)c([C@H]4CCCNC4)nc23)cn1,Potency,CRL-7250,20.9 µM (active)
same,Potency,HEK293,418 nM (active)
N[C@H]1CN(c2c(F)cc3c(=O)c(C(=O)O)cn(C4C[C@@H]4F)c3c2Cl)CC12CC2 (some centres undefined),max response,CRL-7250,-23.8%
same,max response,HEK293,-9.37%
Oc1cc(-c2nc(-c3ccccc3)[nH]c2-c2ccncc2)ccc1Cl,max response,CRL-7250,-23.8%
same,Potency,HEK293,23500 nM (active)
C[C@@H](Cc1cc2c(c(C(N)=O)c1)N(CCCO)CC2)NCCOc1ccccc1OCC(F)(F)F,Potency,CRL-7250,20.6 µM (active)
FC(F)c1nc2ccccc2n1-c1nc(N2CCOCC2)nc(N2CCOCC2)n1,Potency,CRL-7250,590 nM (active) and 1.16 µM (active)
same,Potency,HEK293,1460 nM (active)
same,Potency,HaCat,3260 nM (active)
CCC[C@H]1C[C@H](C(=O)N[C@@H]([C@@H]2O[C@@H](SC)[C@@H](O)[C@@H](O)[C@@H]2O)[C@H](C)Cl)N(C)C1,max response,CRL-7250,-6.31%
same,max response,HEK293,-2.02%
same,max response,HaCat,-10.7%
CN1C(C(=O)Nc2ccccn2)=C(O)c2sc(Cl)cc2S1(=O)=O,outcome,CRL-7250,inactive
same,outcome,HEK293,inactive
same,outcome,HaCat,inactive
CCOC(=O)C1=C(C)NC(=S)NC1c1cccc(O)c1 (centres undefined),max response,CRL-7250,-18.5%
same,Potency,HEK293,13.2 nM (active)
same,max response,HaCat,-10%
COc1ccc(Nc2nccc(NCCO)n2)cc1,max response,CRL-7250,1.05%
same,max response,HEK293,-0.619%
same,max response,HaCat,0.234%
O=C(C=Cc1ccc(CN(CCO)CCc2c[nH]c3ccccc23)cc1)NO,Potency,CRL-7250,0.833 µM (active)
same,Potency,HEK293,372 nM (active)
same,Potency,HaCat,526 nM (active)
CC(=O)O[C@H]1C[C@@H]2CC[C@H]3[C@H]4C[C@H]([N+]5(C)CCCCC5)[C@@H](OC(C)=O)[C@@]4(C)CC[C@@H]3[C@@]2(C)C[C@H]1[N+]1(C)CCCCC1,max response,CRL-7250,0.398%
same,max response,HEK293,0.173%
same,outcome,HaCat,inactive
CC(=O)OC[C@@H]1O[C@@H](n2ccc(=O)[nH]c2=O)[C@H](OC(C)=O)[C@H]1OC(C)=O,max response,CRL-7250,-3.38%
same,max response,HEK293,-0.274%
same,max response,HaCat,-10.5%
C=C(C)[C@@H]1CC[C@]2(C)CC[C@]3(C)[C@H](CC[C@@H]4[C@@]5(C)CC[C@H](O)C(C)(C)[C@H]5CC[C@]43C)[C@@H]12,max response,CRL-7250,-9.28%
same,outcome,HEK293,inactive
same,outcome,HaCat,inactive
O=C(CN1C(=O)C2(CCCC2)NC[C@H]1c1cc(F)cc(F)c1)Nc1ccc2c(c1)C[C@@]1(C2)C(=O)Nc2ncccc21,outcome,CRL-7250,inactive
same,outcome,HEK293,inactive
same,max response,HaCat,3.79%
COC1=C(OC)C(=O)C(CC=C(C)CCC=C(C)CCC=C(C)CCC=C(C)CCC=C(C)CCC=C(C)CCC=C(C)CCC=C(C)CCC=C(C)CCC=C(C)C)=C(C)C1=O,outcome,CRL-7250,inactive
same,max response,HEK293,-5.18%
same,max response,HaCat,-8.05%
CC(=O)N[C@H]1[C@@H]([C@H](O)[C@H](O)CO)OC(C(=O)O)=C[C@@H]1N=C(N)N,max response,CRL-7250,-3%
same,max response,HEK293,2.95%
same,max response,HaCat,-9.9%
CCOC(=O)C=C[C@H](C[C@@H]1CCNC1=O)NC(=O)[C@@H](CC(=O)[C@@H](NC(=O)c1cc(C)on1)C(C)C)Cc1ccc(F)cc1,max response,CRL-7250,-2.35%
same,max response,HEK293,-0.69%
same,max response,HaCat,-7.58%
CC1(C)[C@H](O[C@H]2O[C@H](C(=O)O)[C@@H](O)[C@H](O)[C@H]2O[C@@H]2O[C@H](C(=O)O)[C@@H](O)[C@H](O)[C@H]2O)CC[C@@]2(C)[C@H]1CC[C@]1(C)[C@H]2C(=O)C=C2[C@H]3C[C@@](C)(C(=O)O)CC[C@]3(C)CC[C@]21C,max response,CRL-7250,-14.3%
same,max response,HEK293,0.699%
same,outcome,HaCat,inactive
O=C(O)C(=O)Nc1cccc(C2=NN=N[N]2)c1,outcome,CRL-7250,inactive
same,max response,HEK293,-1.4%
same,max response,HaCat,-4.6%
CC(=O)O[C@]1(C(C)=O)CC[C@H]2[C@@H]3C=C(C)C4=CC(=O)CC[C@]4(C)[C@@H]3CC[C@@]21C,outcome,CRL-7250,inactive
same,max response,HEK293,-9.75%
same,outcome,HaCat,inactive; activator
